Measured values published in PubChem BioAssay (Tox21).
Results filed as inconclusive are left out. Active and inactive are the calls of the source. Unless noted, the call rests on the fitted dose curve.

Key:
[1] = qHTS assay to identify small molecule agonists of the vitamin D receptor (VDR) signaling pathway - cell viability counter screen (AID 743224; active means well fitted curve in the direction sought with a large enough effect in the repeat runs; an effect the other way counts as inactive or inconclusive; further: series mostly up to about 63 µM; nearly all actives have a fitted effect of over 50% in size)
How it was run: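 Luminescence from CellTiter-Glo, read after 30 min at room temperature, reports viability of VDR-bla cells treated with compounds for 16 h at 37C in the wells used for the beta-lactamase FRET read.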

[2] = qHTS assay to identify small molecule antagonists of the vitamin D receptor (VDR) signaling pathway - cell viability counter screen (AID 743225; active means well fitted curve in the direction sought with a large enough effect in the repeat runs; an effect the other way counts as inactive or inconclusive; further: nearly all actives have a fitted effect of over 50% in size)
How it was run: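 Same-well multiplex: following 16 h treatment of HEK 293T cells carrying a UAS-driven beta-lactamase reporter with compound and agonist (3 nM final), and a 2 h FRET substrate step, CellTiter-Glo was added and luminescence read after 30 min.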

[3] = qHTS assay to identify small molecule agonists of the NFkB signaling pathway (AID 1159509; active means well fitted curve in the direction sought with a large enough effect in the signal ratio in the repeat runs, not every such curve was filed as active; the % refers to the signal ratio; further: series mostly up to about 61 µM)
How it was run: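 NFkB-bla ME-180 cells with a beta-lactamase reporter under an NF-kB response element were plated overnight, treated with compounds in DMSO for 5 hr at 37 C, then loaded with FRET substrate for 1.5 hr at room temperature.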

[4] = qHTS assay to identify small molecule agonists of the NFkB signaling pathway - cell viability counter screen (AID 1159515); further: series mostly up to about 61 µM; nearly all actives have a fitted effect of over 55% in size
How it was run: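 Luminescence from CellTiter-Glo (30 min, room temperature) gives viability, measured in the same wells as the beta-lactamase reporter read. Cells were NFkB-bla ME-180, 2,000 per well, treated 5 hr with compounds.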

[5] = qHTS assay to identify small molecule agonists of the endoplasmic reticulum stress response signaling pathway (AID 1159516; active means well fitted activation curve with a large enough effect in the signal ratio in the repeat runs, not every such curve was filed as active; the % refers to the signal ratio)
How it was run: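 Read-out is beta-lactamase cleavage of a FRET substrate (405 nm excitation; 460 and 530 nm emissions) in ESRE-bla HeLa cells after a 5 hr compound exposure at 37 C. Substrate incubation ran 2 hr at room temperature.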

[6] = qHTS assay to identify small molecule agonists of the endoplasmic reticulum stress response signaling pathway - cell viability counter screen (AID 1159517);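 further: HeLa cells carrying an ER stress response element beta-lactamase reporter; series mostly up to about 61 µM; nearly all actives have a fitted effect of over 50% in size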
How it was run: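 Counter-screen wells were identical to the reporter wells. Cells were plated at 1,500 per well and dosed for 5 hr, then read for luminescence 30 min after CellTiter-Glo addition.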

[7] = qHTS assay to identify small molecule antagonists of the retinoid-related orphan receptor gamma (ROR-gamma) signaling pathway - cell viability counter screen (AID 1159520; active means well fitted curve in the direction sought with a large enough effect in the repeat runs; an effect the other way counts as inactive or inconclusive; further: nearly all actives have a fitted effect of over 50% in size)
How it was run: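 Tet-on ROR gamma CHO cells were given compounds for 2 hr, then doxycycline hyclate at 1 uM final, and incubated 16 hr at 37 C. Viability was measured as ATP content by CellTiter-Glo luminescence.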

[8] = qHTS assay to identify small molecule agonists of the AP-1 signaling pathway - cell viability counter screen (AID 1159525); further: nearly all actives have a fitted effect of over 55% in size
How it was run: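 AP-1-bla ME-180 cells in Opti-MEM with 0.5% dialyzed FBS, compound exposure 5 h at 37 C in 15-point titration. Viability read in the same wells as ATP content by CellTiter-Glo luminescence, normalised to tetra-n-octylammonium bromide and DMSO controls.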

[9] = qHTS assay to identify small molecule agonists of the AP-1 signaling pathway (AID 1159526)
[10] = target: Nuclear receptor ROR-gamma (Homo sapiens) (UniProt P51449); assay: qHTS assay to identify small molecule antagonists of the retinoid-related orphan receptor gamma (ROR-gamma) signaling pathway (AID 1159521; active means well fitted curve in the direction sought with a large enough effect in the repeat runs; an effect the other way counts as inactive or inconclusive)
How it was run: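 Inducible-expression reporter assay: doxycycline (1 uM final) switched on RORγ in CHO cells bearing a ROR response element-luciferase construct, with test compounds present from 2 h beforehand. Decreased luminescence after 16 h defined antagonist activity.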

Measured: Potency

CC(=O)N(CC(O)CN(C(C)=O)c1c(I)c(C(=O)NCC(O)CO)c(I)c(C(=O)NCC(O)CO)c1I)c1c(I)c(C(=O)NCC(O)CO)c(I)c(C(=O)NCC(O)CO)c1I (stereo unspecified)
not listed: [10]
inactive: all other assays above

Cc1ccc([N+](=O)[O-])cc1Cl
not listed: [1] | [10]
inactive: all other assays above

O=C1CCC(C2CCCCC2)CC1
not listed: [10]
inactive: all other assays above

CCC(=O)c1ccc2c(c1)N(CCCN(C)C)c1ccccc1S2
inactive: [3] | [5] | [6] | [7] | [10]

Cc1ccc(C)c(N)c1
not listed: [10]
inactive: all other assays above

CC1(C)S[C@@H]2[C@H](NC(=O)C(C(=O)O)c3ccccc3)C(=O)N2[C@H]1C(=O)O (stereo partly specified)
not listed: [10]
inactive: all other assays above

COC(=O)C(C)O (stereo unspecified)
not listed: [10]
inactive: all other assays above

OCCN(CCO)CCN(CCO)CCO
not listed: [4] | [10]
inactive: all other assays above

COc1ccc(Nc2ccc(OC)cc2)cc1
not listed: [4] | [9]
inactive: all other assays above

CCC1(C)NC(=O)NC1=O (stereo unspecified)
not listed: [2] | [4] | [10]
inactive: all other assays above

NCCCN1CCN(CCCN)CC1
not listed: [4] | [10]
inactive: all other assays above

Cc1nnc(SCC2=C(C(=O)O)N3C(=O)[C@@H](NC(=O)Cn4cnnn4)[C@H]3SC2)s1
inactive: [3] | [5] | [6] | [7] | [8] | [9]

CCCN(CCC)C(=O)C(CCC(=O)O)NC(=O)c1ccccc1 (stereo unspecified)
not listed: [4] | [8]
inactive: all other assays above

CC(C)C1=CC2=CC[C@@H]3[C@](C)(CCC[C@@]3(C)C(=O)O)[C@H]2CC1
not listed: [4] | [9]
inactive: all other assays above
